# Experimental data reported in PubChem BioAssay (EPA / NIEHS).
# Inconclusive results are not listed. Active and inactive are the calls of the source. Rule for the calls: active = hit-call score of the fitted dose curve at least 0.9, where 1 is the maximum; inconclusive = response in the unintended direction; inactive = score below 0.9.
# Tests used:
# [1] = target: rat Acetylcholinesterase (AChE), Ache (gene 83817) (UniProt P37136); assay: NVS_ENZ_rAChE: NovaScreen (NVS) Enzymatic Assay for rat Acetylcholinesterase (AChE) (AID 2283233)
# Summary of the method: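 Compounds first screened at 25 uM in duplicate, then those passing threshold tested in concentration series up to 50 uM, against AChE from rat brain membranes. Enzyme activity read by absorbance at 0.33 h; inhibition scored versus DMSO.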
# [2] = target: human Sirtuin 1 (SIRT1), SIRT1 (gene 23411) (UniProt Q96EB6); assay: NVS_ENZ_hSIRT1: NovaScreen (NVS) Enzymatic Assay for human Sirtuin 1 (SIRT1) (AID 2283219)
# Summary of the method: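 Cell-free recombinant SIRT1 with a fluorescent substrate; substrate and product separated by electrophoretic mobility shift and read by fluorescence intensity, 1 h after dosing. Primary screen at 25 uM in duplicate; hits re-run in concentration-response up to 50 uM, relative to DMSO.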
# [3] = target: human Sirtuin 3 (SIRT3), SIRT3 (gene 23410) (UniProt Q9NTG7); assay: NVS_ENZ_hSIRT3: NovaScreen (NVS) Enzymatic Assay for human Sirtuin 3 (SIRT3) (AID 2283222)
# human Sirtuin 3 (SIRT3), SIRT3 (gene 23410), sequence (Q9NTG7 whole entry, looked up): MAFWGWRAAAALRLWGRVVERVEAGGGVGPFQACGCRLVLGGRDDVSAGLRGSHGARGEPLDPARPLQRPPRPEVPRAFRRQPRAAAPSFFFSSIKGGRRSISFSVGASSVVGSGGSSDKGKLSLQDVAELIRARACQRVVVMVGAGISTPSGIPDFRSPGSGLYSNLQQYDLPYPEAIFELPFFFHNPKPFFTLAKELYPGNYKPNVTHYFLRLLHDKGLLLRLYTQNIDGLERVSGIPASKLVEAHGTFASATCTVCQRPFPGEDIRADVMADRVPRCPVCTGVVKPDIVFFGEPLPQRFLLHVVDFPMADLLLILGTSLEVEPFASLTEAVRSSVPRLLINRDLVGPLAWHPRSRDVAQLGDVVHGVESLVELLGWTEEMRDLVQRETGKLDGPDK
# Summary of the method: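 Cell-free enzyme assay with recombinant protein and fluorescent substrate, product separated by electrophoretic mobility shift; read 1 hour after dosing. Screened in duplicate at 25 uM, then singleton concentration-response up to 50 uM; loss of signal versus DMSO.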
# [4] = target: human Vascular Endothelial Growth Factor Receptor 3 (VEGFR3), FLT4 (gene 2324) (UniProt P35916); assay: NVS_ENZ_hVEGFR3: NovaScreen (NVS) Enzymatic Assay for human Vascular Endothelial Growth Factor Receptor 3 (VEGFR3) (AID 2283229)
# human Vascular Endothelial Growth Factor Receptor 3 (VEGFR3), FLT4 (gene 2324), sequence (P35916 whole entry, looked up): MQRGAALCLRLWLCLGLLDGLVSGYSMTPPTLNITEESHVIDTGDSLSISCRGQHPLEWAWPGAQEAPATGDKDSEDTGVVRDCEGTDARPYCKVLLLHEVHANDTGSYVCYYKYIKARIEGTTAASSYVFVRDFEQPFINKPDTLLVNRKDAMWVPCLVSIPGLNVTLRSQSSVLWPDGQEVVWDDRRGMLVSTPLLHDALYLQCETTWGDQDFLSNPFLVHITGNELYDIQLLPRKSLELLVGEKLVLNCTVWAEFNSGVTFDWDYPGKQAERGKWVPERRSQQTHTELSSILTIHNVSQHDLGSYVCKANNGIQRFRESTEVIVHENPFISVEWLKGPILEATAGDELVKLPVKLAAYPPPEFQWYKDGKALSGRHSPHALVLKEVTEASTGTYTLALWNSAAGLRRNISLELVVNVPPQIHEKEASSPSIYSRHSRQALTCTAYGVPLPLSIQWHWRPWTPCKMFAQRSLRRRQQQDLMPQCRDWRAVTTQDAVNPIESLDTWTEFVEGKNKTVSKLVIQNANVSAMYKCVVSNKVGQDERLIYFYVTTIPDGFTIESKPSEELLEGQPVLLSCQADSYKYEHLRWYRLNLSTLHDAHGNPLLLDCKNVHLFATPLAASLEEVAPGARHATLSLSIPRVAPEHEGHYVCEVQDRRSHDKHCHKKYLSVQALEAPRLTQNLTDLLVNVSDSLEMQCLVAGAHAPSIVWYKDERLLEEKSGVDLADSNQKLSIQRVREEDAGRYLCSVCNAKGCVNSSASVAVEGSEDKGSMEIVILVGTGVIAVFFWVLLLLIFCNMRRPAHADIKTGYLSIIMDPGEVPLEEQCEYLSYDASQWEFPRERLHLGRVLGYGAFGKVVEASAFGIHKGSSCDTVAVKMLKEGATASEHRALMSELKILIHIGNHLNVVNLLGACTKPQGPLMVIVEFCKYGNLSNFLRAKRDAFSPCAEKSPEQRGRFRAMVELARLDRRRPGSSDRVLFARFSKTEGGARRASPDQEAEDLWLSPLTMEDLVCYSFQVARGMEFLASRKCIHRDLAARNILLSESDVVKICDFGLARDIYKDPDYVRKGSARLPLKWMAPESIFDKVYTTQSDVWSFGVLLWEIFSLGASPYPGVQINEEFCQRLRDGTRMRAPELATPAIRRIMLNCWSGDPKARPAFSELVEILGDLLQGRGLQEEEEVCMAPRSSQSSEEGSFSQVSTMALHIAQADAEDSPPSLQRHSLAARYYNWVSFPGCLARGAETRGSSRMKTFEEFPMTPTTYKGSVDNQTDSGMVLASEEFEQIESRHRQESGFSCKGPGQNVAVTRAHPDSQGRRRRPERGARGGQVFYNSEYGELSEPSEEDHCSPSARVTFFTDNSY
# Summary of the method: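 Chemicals first run in duplicate at 25 uM, with actives re-tested in concentration series to a top of 50 uM. Recombinant VEGFR3 activity measured after 1 h via fluorescence with mobility-shift product separation; inhibition fitted relative to DMSO.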
# [5] = target: rat Catechol-O-Methyl Transferase (COMT), Comt (gene 24267) (UniProt P22734); assay: NVS_ENZ_rCOMT: NovaScreen (NVS) Enzymatic Assay for rat Catechol-O-Methyl Transferase (COMT) (AID 2283235)
# Summary of the method: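 Rat dorsal striatum extract served as COMT source; product quantified by HPLC/spectrophotometry, read at 0 h after dosing. Primary single-concentration screen at 25 uM, followed by concentration series to a 50 uM maximum.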
# [6] = target: human Tropomyosin Receptor Kinase A (TRKA), NTRK1 (gene 4914) (UniProt P04629); assay: NVS_ENZ_hTrkA: NovaScreen (NVS) Enzymatic Assay for human Tropomyosin Receptor Kinase A (TRKA) (AID 2283224)
# human Tropomyosin Receptor Kinase A (TRKA), NTRK1 (gene 4914), sequence (P04629 whole entry, looked up): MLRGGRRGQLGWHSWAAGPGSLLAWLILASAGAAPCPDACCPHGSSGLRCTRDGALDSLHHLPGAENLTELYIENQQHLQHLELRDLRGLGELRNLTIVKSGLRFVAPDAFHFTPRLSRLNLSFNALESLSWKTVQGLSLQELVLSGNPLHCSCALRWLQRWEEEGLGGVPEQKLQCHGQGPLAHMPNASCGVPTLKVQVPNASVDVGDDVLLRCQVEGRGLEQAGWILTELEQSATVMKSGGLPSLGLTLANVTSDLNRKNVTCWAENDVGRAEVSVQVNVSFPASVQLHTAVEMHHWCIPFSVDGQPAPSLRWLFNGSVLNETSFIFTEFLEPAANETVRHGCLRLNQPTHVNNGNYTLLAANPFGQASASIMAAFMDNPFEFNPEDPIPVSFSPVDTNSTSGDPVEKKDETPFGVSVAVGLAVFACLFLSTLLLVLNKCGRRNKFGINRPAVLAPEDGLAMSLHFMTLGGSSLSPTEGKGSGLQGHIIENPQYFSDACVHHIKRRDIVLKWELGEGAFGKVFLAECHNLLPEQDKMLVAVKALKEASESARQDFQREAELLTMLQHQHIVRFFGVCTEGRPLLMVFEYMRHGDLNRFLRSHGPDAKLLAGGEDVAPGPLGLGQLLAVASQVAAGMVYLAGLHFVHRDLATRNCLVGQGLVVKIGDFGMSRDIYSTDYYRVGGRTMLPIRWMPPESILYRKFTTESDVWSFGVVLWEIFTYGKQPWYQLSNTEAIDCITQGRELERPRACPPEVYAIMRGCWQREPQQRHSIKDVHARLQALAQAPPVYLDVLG
# Summary of the method: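 Compounds were screened at 25 uM in duplicate, then concentration series to a 50 uM top for those meeting threshold (e.g. 30% inhibition). Enzyme was recombinant human TrkA, incubated 1 h. Product formation was quantified by fluorescence after mobility-shift separation.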
# [7] = target: human Tyrosine Protein Kinase Receptor Tie-2 (Tie2), TEK (gene 7010) (UniProt Q02763); assay: NVS_ENZ_hTie2: NovaScreen (NVS) Enzymatic Assay for human Tyrosine Protein Kinase Receptor Tie-2 (Tie2) (AID 2283225)
# Summary of the method: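 Substrate and product were separated by mobility shift and detected by fluorescence after a 1-hour reaction with recombinant Tie2. Chemicals passing a 25 uM single-point screen were titrated to a maximum of 50 uM. Results were normalized to DMSO baseline.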
# [8] = target: human Vascular Endothelial Growth Factor Receptor 2 (VEGFR2), KDR (gene 3791) (UniProt P35968); assay: NVS_ENZ_hVEGFR2: NovaScreen (NVS) Enzymatic Assay for human Vascular Endothelial Growth Factor Receptor 2 (VEGFR2) (AID 2283230)
# Summary of the method: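 Cell-free recombinant VEGFR2 kinase, fluorescent substrate with electrophoretic mobility-shift separation; read 1 h after dosing. Screened at 25 uM in duplicate, hits to concentration-response up to 50 uM; loss-of-signal versus DMSO.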
# [9] = target: human Protein Tyrosine Phosphatase Receptor Type M (PTPRM), PTPRM (gene 5797) (UniProt P28827); assay: NVS_ENZ_hPTPRM: NovaScreen (NVS) Enzymatic Assay for human Protein Tyrosine Phosphatase Receptor Type M (PTPRM) (AID 2283215)
# Summary of the method: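 Read-out is fluorescence after electrophoretic separation of substrate and product, taken 1.33 h post-dosing with recombinant enzyme. Compounds screened at 25 uM in duplicate, then concentration series for actives; activity as signal loss relative to DMSO.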
# [10] = target: human Sirtuin 2 (SIRT2), SIRT2 (gene 22933) (UniProt Q8IXJ6); assay: NVS_ENZ_hSIRT2: NovaScreen (NVS) Enzymatic Assay for human Sirtuin 2 (SIRT2) (AID 2283217)
# Summary of the method: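 Single-point duplicate screen at 25 uM, then concentration-response (max 50 uM) for chemicals passing threshold. Enzyme activity of recombinant human SIRT2 measured after 1 hr by fluorescence with mobility-shift separation of product; DMSO baseline.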
# [11] = target: rat Constitutive Nitric Oxide Synthase (CNOS), Nos1 (gene 24598) (UniProt P29476); assay: NVS_ENZ_rCNOS: NovaScreen (NVS) Enzymatic Assay for rat Constitutive Nitric Oxide Synthase (CNOS) (AID 2283236)
# Summary of the method: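 Single 25 uM duplicate screen, then concentration series to 50 uM for chemicals meeting threshold. Rat brain membrane-derived CNOS activity detected radiometrically by filtration and scintillation counting, 1 h after compound addition; DMSO as baseline.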
# [12] = target: human Raf-1 Proto-Oncogene, serine/threonine Kinase (RAF1), RAF1 (gene 5894) (UniProt P04049); assay: NVS_ENZ_hRAF1: NovaScreen (NVS) Enzymatic Assay for human Raf-1 Proto-Oncogene, serine/threonine Kinase (RAF1) (AID 2283216)
# human Raf-1 Proto-Oncogene, serine/threonine Kinase (RAF1), RAF1 (gene 5894), sequence (P04049 whole entry, looked up): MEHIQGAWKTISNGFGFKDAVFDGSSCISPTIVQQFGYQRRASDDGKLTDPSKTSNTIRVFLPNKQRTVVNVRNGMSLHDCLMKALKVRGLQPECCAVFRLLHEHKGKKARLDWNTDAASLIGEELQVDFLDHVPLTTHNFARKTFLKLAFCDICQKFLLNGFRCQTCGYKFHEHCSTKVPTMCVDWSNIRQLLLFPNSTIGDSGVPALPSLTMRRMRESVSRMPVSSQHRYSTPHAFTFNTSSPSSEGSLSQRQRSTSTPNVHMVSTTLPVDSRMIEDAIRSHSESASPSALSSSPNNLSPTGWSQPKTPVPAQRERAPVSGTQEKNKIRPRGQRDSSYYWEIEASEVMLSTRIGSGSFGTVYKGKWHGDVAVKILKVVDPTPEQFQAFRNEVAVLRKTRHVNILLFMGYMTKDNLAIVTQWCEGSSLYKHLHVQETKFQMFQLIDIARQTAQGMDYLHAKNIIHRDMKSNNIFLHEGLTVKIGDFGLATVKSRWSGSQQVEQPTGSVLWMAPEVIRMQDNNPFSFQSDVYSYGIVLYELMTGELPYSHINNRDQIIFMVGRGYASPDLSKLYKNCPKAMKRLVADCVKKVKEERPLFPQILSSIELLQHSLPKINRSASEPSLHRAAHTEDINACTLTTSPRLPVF
# Summary of the method: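 Single-point screening at 25 uM (duplicate), followed by singleton concentration-response to 50 uM maximum for chemicals exceeding threshold. Enzyme activity from fluorescent substrate-product mobility-shift separation after 1 h, relative to DMSO.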
# [13] = target: human Vascular Endothelial Growth Factor Receptor 1 (VEGFR1), FLT1 (gene 2321) (UniProt P17948); assay: NVS_ENZ_hVEGFR1: NovaScreen (NVS) Enzymatic Assay for human Vascular Endothelial Growth Factor Receptor 1 (VEGFR1) (AID 2283226)
# human Vascular Endothelial Growth Factor Receptor 1 (VEGFR1), FLT1 (gene 2321), sequence (P17948 whole entry, looked up): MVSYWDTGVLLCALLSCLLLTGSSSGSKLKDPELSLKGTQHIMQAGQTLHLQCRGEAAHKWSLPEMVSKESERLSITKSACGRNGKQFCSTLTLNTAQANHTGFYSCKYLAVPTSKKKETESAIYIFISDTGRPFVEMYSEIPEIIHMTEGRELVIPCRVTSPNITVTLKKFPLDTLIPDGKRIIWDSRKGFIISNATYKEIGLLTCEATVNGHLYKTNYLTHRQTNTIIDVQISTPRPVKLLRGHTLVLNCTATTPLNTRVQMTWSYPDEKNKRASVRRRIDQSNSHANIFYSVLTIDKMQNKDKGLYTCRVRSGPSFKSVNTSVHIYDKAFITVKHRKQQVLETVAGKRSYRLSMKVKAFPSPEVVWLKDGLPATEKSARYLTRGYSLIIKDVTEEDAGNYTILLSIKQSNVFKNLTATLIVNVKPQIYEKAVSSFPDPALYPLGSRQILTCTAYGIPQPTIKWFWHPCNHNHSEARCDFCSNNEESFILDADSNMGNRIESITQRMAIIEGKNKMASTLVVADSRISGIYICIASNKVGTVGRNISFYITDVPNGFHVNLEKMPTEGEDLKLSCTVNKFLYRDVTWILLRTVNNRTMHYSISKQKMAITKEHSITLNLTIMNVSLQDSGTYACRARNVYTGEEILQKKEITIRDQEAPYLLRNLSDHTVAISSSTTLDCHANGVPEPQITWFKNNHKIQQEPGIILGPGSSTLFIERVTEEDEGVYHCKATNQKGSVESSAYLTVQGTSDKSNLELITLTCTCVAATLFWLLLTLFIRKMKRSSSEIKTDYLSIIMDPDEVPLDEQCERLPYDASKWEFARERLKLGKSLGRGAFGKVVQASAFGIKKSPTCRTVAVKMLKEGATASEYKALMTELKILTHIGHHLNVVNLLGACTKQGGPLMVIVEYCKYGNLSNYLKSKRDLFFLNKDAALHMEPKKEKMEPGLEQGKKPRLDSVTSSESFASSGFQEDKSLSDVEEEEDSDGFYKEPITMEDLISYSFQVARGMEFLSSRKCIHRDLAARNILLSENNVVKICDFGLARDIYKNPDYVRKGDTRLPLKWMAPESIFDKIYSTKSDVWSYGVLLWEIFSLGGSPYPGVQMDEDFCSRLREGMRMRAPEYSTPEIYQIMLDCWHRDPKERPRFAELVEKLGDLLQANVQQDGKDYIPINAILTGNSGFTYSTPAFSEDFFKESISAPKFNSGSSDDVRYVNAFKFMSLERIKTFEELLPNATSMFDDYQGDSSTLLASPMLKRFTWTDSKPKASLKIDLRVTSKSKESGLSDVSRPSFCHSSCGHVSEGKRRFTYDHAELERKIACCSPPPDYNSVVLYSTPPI
# Summary of the method: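 Kinase activity of recombinant human VEGFR1 was read by fluorescence after electrophoretic separation of product from substrate, 1 h post-dosing; initial duplicate single-point testing at 25 uM, followed by concentration-series follow-up, with DMSO as baseline.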
# [14] = target: human SRC Proto-Oncogene, Non-receptor Tyrosine Kinase (SRC), SRC (gene 6714) (UniProt P12931); assay: NVS_ENZ_hSRC: NovaScreen (NVS) Enzymatic Assay for human SRC Proto-Oncogene, Non-receptor Tyrosine Kinase (SRC) (AID 2283223)
# Summary of the method: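 Compounds passing 30% inhibition at 25 uM (duplicate) were titrated to a top concentration of 50 uM. Enzyme activity read by fluorescence with mobility-shift substrate/product separation after 1 h; DMSO baseline.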
# [15] = target: rat Monoamine Oxidase, MAO-B, Central (MAOBC), Maob (gene 25750) (UniProt P19643); assay: NVS_ENZ_rMAOBC: NovaScreen (NVS) Enzymatic Assay for rat Monoamine Oxidase, MAO-B, Central (MAOBC) (AID 2283238)
# rat Monoamine Oxidase, MAO-B, Central (MAOBC), Maob (gene 25750), sequence (P19643 whole entry, looked up): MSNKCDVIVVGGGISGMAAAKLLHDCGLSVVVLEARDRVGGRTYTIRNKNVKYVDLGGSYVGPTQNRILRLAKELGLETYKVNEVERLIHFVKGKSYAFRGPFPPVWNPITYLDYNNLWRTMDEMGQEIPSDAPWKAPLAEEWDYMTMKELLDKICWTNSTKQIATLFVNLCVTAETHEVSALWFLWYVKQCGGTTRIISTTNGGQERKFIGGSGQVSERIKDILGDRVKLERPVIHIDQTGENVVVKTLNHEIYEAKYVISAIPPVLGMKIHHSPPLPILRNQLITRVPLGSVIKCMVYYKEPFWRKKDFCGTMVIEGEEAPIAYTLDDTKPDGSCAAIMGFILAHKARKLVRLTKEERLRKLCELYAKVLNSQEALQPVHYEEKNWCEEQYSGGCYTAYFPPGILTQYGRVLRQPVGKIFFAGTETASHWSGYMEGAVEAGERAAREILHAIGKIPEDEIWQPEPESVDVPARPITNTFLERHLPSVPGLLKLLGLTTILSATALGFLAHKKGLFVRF
# Summary of the method: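 Cell-free radiometric assay, rat brain lysate. Read-out: scintillation counts, 1.17 h post-dosing. Screen 25 uM in duplicate; actives (e.g. ≥30% inhibition) then singleton concentration-response, max 50 uM. Activity loss fitted relative to DMSO.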
# [16] = target: sheep Cyclooxygenase-2 (Cox2), PTGS2 (gene 443460) (UniProt P79208); assay: NVS_ENZ_oCOX2: NovaScreen (NVS) Enzymatic Assay for sheep Cyclooxygenase-2 (Cox2) (AID 2283231)
# Summary of the method: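 Enzyme extracted from ovine placenta tested cell-free; activity read colorimetrically by absorbance 0.66 hour after dosing. Primary screen in duplicate at 25 uM; hits rerun as concentration series to 50 uM, loss of signal versus DMSO baseline.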
compound,measurement,setting,value
C[C@]12CCC(=O)C=C1CC[C@@H]1[C@@H]2CC[C@]2(C)C(=O)CC[C@@H]12,AC50,[1],24.4 µM (active)
c1cc2ccc3cccc4ccc(c1)c2c34,outcome,[2],inactive
same,outcome,[3],inactive
same,outcome,[4],inactive
CCC(C)(CC)c1cc(NC(=O)c2c(OC)cccc2OC)on1,outcome,[5],inactive
CCCN(CCC)N=O,outcome,[3],inactive
same,outcome,[6],inactive
same,outcome,[7],inactive
same,outcome,[8],inactive
Cc1cc2c3c(c1)C(c1ccccc1)=N[C@@H](NC(=O)c1ccncc1)C(=O)N3CC2,outcome,[9],inactive
same,outcome,[10],inactive
same,outcome,[3],inactive
same,outcome,[7],inactive
CN(C)CCO,outcome,[11],inactive
CC(C)C(=O)OCC(C)(C)C(OC(=O)C(C)C)C(C)C (stereo not drawn),outcome,[9],inactive
same,outcome,[12],inactive
same,outcome,[13],inactive
CC1=C2C[C@H]3[C@@H](CC=C4C[C@@H](O)CC[C@@]43C)[C@@H]2CC[C@]12O[C@@H]1C[C@H](C)CN[C@H]1[C@H]2C,outcome,[14],inactive
same,outcome,[6],inactive
same,outcome,[7],inactive
same,outcome,[4],inactive
same,outcome,[8],inactive
CCOCCOC(C)=O,outcome,[15],inactive
Clc1ccc(Cl)cc1,AC50,[16],15.8 µM (active)
O=C(O)C(F)(F)C(F)(F)C(F)(F)C(F)(F)C(F)(F)C(F)(F)C(F)(F)C(F)(F)F,outcome,[9],inactive
same,outcome,[12],inactive
same,outcome,[2],inactive
same,outcome,[6],inactive
same,AC50,[7],6.63 µM (active)
same,outcome,[13],inactive
same,outcome,[4],inactive
O=C(O)C(F)(F)C(F)(F)C(F)(F)C(F)(F)C(F)(F)F,outcome,[12],inactive
same,outcome,[4],inactive
CC(C)(O)C(=O)Nc1ccc([N+](=O)[O-])c(C(F)(F)F)c1,AC50,[15],12.1 µM (active)
N#Cc1ccc(N(CC(N)=O)CC(F)(F)F)cc1C(F)(F)F,AC50,[16],6.58 µM (active)
Cc1cccc([N+](=O)[O-])c1,outcome,[12],inactive
same,outcome,[10],inactive
ClC1=C(Cl)[C@]2(Cl)[C@@H]3[C@@H]4C[C@@H]([C@H]5O[C@@H]45)[C@@H]3[C@@]1(Cl)C2(Cl)Cl,outcome,[13],inactive
